Data on 22 compounds can be found in PubChem BioAssay (NCATS).

Several values for one entry are separate records, joined by “and”; a condition that tells them apart may be missing. Equal values may be shown once. Inconclusive results are not listed. More than one record can exist for a structure, and the calls need not agree. Values without a mark were called inactive. Activity calls are given as the source filed them. Calls come from the whole dose curve; as a rule, active = well fitted inhibition curve with a large enough effect; inconclusive = small, poorly fitted or top-dose-only effect; inactive = flat fitted curve, though single readings scatter.

For assay [1], the system named is CRL-7250. Nature of the assay: Cytotoxic Profiling of Annotated Libraries Using Quantitative High-Throughput Screening (AID 1296008). For max response: % is set by controls: 0 for no effect and ±100 for the full control effect. The settings on record: Five cell lines viability, CellTiter-Glo ATP luminescence, 48-72 h; max response: active compounds read low. In outline:
(§1)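 Compounds were pin-transferred onto cells and incubated 48 or 72 hr at 37 degree Celsius, 95% humidity. CellTiter-Glo was added, plates sat 10 min at room temperature, then ATP-coupled luminescence was imaged as the viability read-out.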
For orientation: In ATP-based viability assays light output follows the ATP content of the culture.

Assay [2] has as its system HaCat. Described as above. To be noted: Five cell lines viability, CellTiter-Glo ATP luminescence, 48-72 h; max response: active compounds read low. In a few lines: as §1
Assay [3] concerns KB-3-1. The description is as above. To be noted: Five cell lines viability, CellTiter-Glo ATP luminescence, 48-72 h; max response: active compounds read low. In outline: as §1
The test system of assay [4] is HEK293. The description is as above. The settings on record: Five cell lines viability, CellTiter-Glo ATP luminescence, 48-72 h; max response: active compounds read low. In a few lines: as §1
The test system of assay [5] is PC49. The assay can be described thus: qHTS profiling for inhibitors of Plasmodium falciparum proliferation (AID 504749). The settings on record: P. falciparum in erythrocytes, SYBR Green DNA, 72 h; series mostly up to 28.7 µM. In a few lines: (§2)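 Parasite proliferation within erythrocytes, 72 h exposure. Endpoint: SYBR Green I fluorescence after overnight lysis at room temperature. Controls: 0.29 uM artemisinin, DMSO.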
A general note: qHTS replaces the single test concentration by a dilution series.

For assay [6], the system named is W2. Described as above. The settings on record: P. falciparum in erythrocytes, SYBR Green DNA, 72 h; series mostly up to 28.7 µM. In outline:
as §2

The subject of assay [7] is SC27B. Described as above. To be noted: P. falciparum in erythrocytes, SYBR Green DNA, 72 h; series mostly up to 28.7 µM. In outline: as §2
Assay [8] has as its system TAB113. The description is as above. To be noted: P. falciparum in erythrocytes, SYBR Green DNA, 72 h; series mostly up to 28.7 µM. In a few lines: as §2
The test system of assay [9] is TAB109. The assay is described as above. To be noted: P. falciparum in erythrocytes, SYBR Green DNA, 72 h; series mostly up to 28.7 µM. In outline:
as §2

For assay [10], the system named is TAB165. The description is as above. The settings on record: P. falciparum in erythrocytes, SYBR Green DNA, 72 h; series mostly up to 28.7 µM. In a few lines: as §2
Note: nearly all actives have a fitted effect of over 60% in size.
Potency is the fitted concentration of half-maximal effect.

Consider `O=C(O)[C@H]1O[C@H](Oc2cc3oc(-c4ccccc4)cc(=O)c3c(O)c2O)[C@H](O)[C@@H](O)[C@H]1O`, for which the max response in assay [1] was -6.52%; in assay [2] it was -7.89%; in [3], 2.26%.
Take `O=C(O)c1ccc(-c2cc3cccnc3c(-c3ccc4nonc4c3)n2)cc1`: the Potency in [4] was 14.8 µM (active). Besides, the call in assay [2] was inactive.
On to `CC(C)OC(=O)CCCC=CC[C@@H]1[C@H](C=C[C@@H](O)COc2cccc(C(F)(F)F)c2)[C@H](O)C[C@@H]1O`, for which the Potency in assay [4] was 11.8 µM (active).
For the compound `CC=CC[C@@H](C)C(=O)[C@H]1C(=O)N[C@@H](C(C)C)C(=O)N(C)CC(=O)N(C)[C@@H](CC(C)C)C(=O)N[C@@H](C(C)C)C(=O)N(C)[C@@H](CC(C)C)C(=O)N[C@@H](C)C(=O)N[C@H](C)C(=O)N(C)[C@@H](CC(C)C)C(=O)N(C)[C@@H](CC(C)C)C(=O)N(C)[C@@H](C(C)C)C(=O)N1C`, the max response in [1] is -6.35%; in assay [2], -21.7%; in assay [3] it was -1.28%.
On to `CC/C(=C(\c1ccccc1)c1ccc(OCCN(C)C)cc1)c1ccccc1`, for which, in assay [5], the call was inactive. Moreover, the Potency in assay [6] is 13.5 µM (active). The max response in [1] is -3.24%; in assay [2], -10.4%; in assay [3] it was -11%.
Take `CCC(=O)NC[C@H](Cc1ccc(OCCc2nc(-c3ccccc3)oc2C)cc1)NC(C)=CC(=O)c1ccc(C(F)(F)F)cc1`: the max response in [1] was -13.2%. Also, the outcome in assay [3] was inactive.
For the compound `O=C(O)C=Cc1ccc(O)c(O)c1`, the max response in assay [1] was -10.7%; in assay [2] it was -23.4%; in [3], 6.69%.
In the case of `CN(C)CCC=C1c2ccccc2COc2ccc(CC(=O)O)cc21`, the compound was called inactive in assay [1], in assay [2] and in assay [3].
With `CO[C@H]1C=CC=C(C)C(=O)NC2=CC(=O)C(NCCN(C)C)=C(C[C@@H](C)C[C@H](OC)[C@@H](O)[C@@H](C)C=C(C)[C@@H]1OC(N)=O)C2=O`, the figures for the Potency in assay [1], in assay [2] and in [3] were 0.0526 µM (active), 0.0332 µM (active) and 0.0372 µM (active), respectively.
On to `CNC(=O)c1ccccc1Sc1ccc2c(C=Cc3ccccn3)n[nH]c2c1`, for which the Potency in [4] is 14.8 µM (active).
For the compound `CC(=O)OC1C(C)OC(Oc2c(-c3ccc(O)cc3)oc3cc(O)cc(O)c3c2=O)C(O)C1OC(C)=O` (configuration not stated), the max response in assay [1] is -21.1%; in assay [3] it was 7.1%.
Regarding `CCCCC1C(=O)N(c2ccccc2)N(c2ccccc2)C1=O`, in [5], the compound was classed as inactive. Further, the Potency entry in assay [7] and in [8] was “inactive” each time. Moreover, the max response in [1] is -3.59%; in assay [2] it was -4.56%; in assay [3], 0.189% and 30.8%.
Consider `CC(C)(C(=O)NCC(F)(F)C(F)(F)F)C(=O)N[C@@H]1C(=O)Nc2ccccc2-c2ccccc21`, for which the max response was -11.4% in assay [1] and -2.21% in [2]. In [3], the result was inactive.
Consider `O=C1NC(=O)C(=Cc2ccc(-c3ccc(F)cc3)o2)S1`, for which the figures for the max response in assay [1], in assay [2] and in assay [3] were -0.559%, -17.4% and -5.29%, respectively.
Take `COc1cc2c(cc1OC)CN(CCc1ccc(NC(=O)c3cc(OC)c(OC)cc3NC(=O)c3cnc4ccccc4c3)cc1)CC2`: the Potency in assay [4] is 11.4 µM (active). The values for the max response in assay [4] and in assay [2] were -20.5% and -17.1%, respectively. The call in assay [3] was inactive.
Turning to `COc1ccc(-c2coc3cc(O)cc(O)c3c2=O)cc1`, the max response in [1] was 1.69%; in [2], 1.1%. In addition, the call in assay [3] was inactive.
For `COc1ccc(-c2oc3c(CC=C(C)C)c(OC4O[C@H](CO)[C@@H](O)[C@H](O)[C@@H]4O)cc(O)c3c(=O)c2OC2O[C@@H](C)[C@H](O)[C@@H](O)[C@@H]2O)cc1` (some centres not stated), the Potency in [4] was 18.7 µM (active).
On to `CC(C)(C)C(=O)Oc1ccc2c(c1)nc(NC(=O)c1cccc([N+](=O)[O-])c1)n2CCCO`, for which the compound was called inactive in assay [1]. In addition, the max response in assay [2] is -9.39%; in assay [3], 7.62%.
With `CC1(C)O[C@H]2C[C@@H]3[C@H]4CCC5=CC(=O)C=C[C@]5(C)[C@@]4(F)[C@@H](O)C[C@]3(C)[C@]2(C(=O)CO)O1`, the result in assay [5] and in [9] was inactive. In addition, the Potency entry in [7], in [8] and in [10] was “inactive” throughout. Besides, the max response is -11.3% in assay [1], -12.9% in assay [2] and 1.25% in [3].
With `O=c1c(-c2ccc(O)cc2)coc2cc(O[C@@H]3O[C@H](CO)[C@H](O)[C@H](O)[C@H]3O)ccc12`, the max response is -13.5% in assay [1] and -4.86% in assay [2]. Also, the compound was called inactive in assay [3].
As for `COC[C@@H](c1ccc(C(F)(F)F)cc1)N1CCN(C2(C)CCN(C(=O)c3c(C)ncnc3C)CC2)C[C@H]1C`, the max response is -6.4% in [1], -0.948% in assay [2] and 5.03% in [3].
For `NS(=O)(=O)c1ccc(NC2=CC(=O)c3ccccc3C2=O)cc1`, in assay [2], the compound was called inactive. In assay [3], the max response is 7.69%.
